Test results taken from PubChem BioAssay (NCATS).
Inconclusive results are not listed. Calls of active or inactive are those of the source. Calls follow the shape of the dose curve; as a rule, active = well fitted curve in the direction sought with a large enough effect; inconclusive = small, poorly fitted or top-dose-only effect, or another doubt; inactive = no such curve, though single readings can be large; an effect the other way counts as inactive or inconclusive.

Columns and labels:
[1] = P-glycoprotein substrates identified in KB-8-5-11 adenocarcinoma cell line, qHTS therapeutic library screen (AID 1346987); conditions: outcome: dose series up to 44.5 µM; also: series mostly up to about 44 µM; nearly all actives have a fitted effect of over 65% in size
Outline: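 Steps: plate 500 KB-8-5-11 cells/well in DMEM + 10% FCS (colchicine removed); pin compounds in dose-response; incubate 72 h, 37 degree C, 5% CO2; add CellTiter-Glo, 5 min; read luminescence.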

[2] = NS1 protein of Zika virus - qHTS assay to identify small molecule inhibitors in human HEK 293 cells (AID 1347053); also: series mostly up to about 46 µM; nearly all actives have a fitted effect of over 55% in size
Outline: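 HEK 293 cells pretreated with compound for 1 h, then infected with ZIKV MR766 (MOI 0.5) for 24 h at 37 C. NS1 detected by TR-FRET with two anti-NS1 antibodies; normalized to uninfected (0%) and infected (100%) wells.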

[3] = qHTS of pediatric cancer cell lines to identify multiple opportunities for drug repurposing: Primary screen for TC32 cells (AID 1347089); also: nearly all actives have a fitted effect of over 60% in size
Outline: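 In the primary qHTS, MIPE compounds were tested at 11 concentrations (0.78 nM to 46 µM) and NPC compounds at 8 (0.59 nM to 46 µM) on TC32 cells for 48 h. CellTiter-Glo luminescence gave viability.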

[4] = qHTS of pediatric cancer cell lines to identify multiple opportunities for drug repurposing: Primary screen for DAOY cells (AID 1347090); also: series mostly up to about 46 µM; nearly all actives have a fitted effect of over 55% in size
Outline: (§1)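 Cell viability, CellTiter-Glo luminescence; 500-1,000 cells/well, 8- or 11-point titration, 48 h compound exposure at 37 degrees C, 5% CO2. Controls: DMSO neutral, bortezomib 2.3 µM final as positive.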

[5] = qHTS of pediatric cancer cell lines to identify multiple opportunities for drug repurposing: Primary screen for SJ-GBM2 cells (AID 1347091)
Outline: as §1

[6] = qHTS of pediatric cancer cell lines to identify multiple opportunities for drug repurposing: Primary screen for SK-N-MC cells (AID 1347093); also: potency is read from the fitted curve at half-maximal effect
Outline: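 Metabolically active cells were quantified by ATP-dependent luminescence (CellTiter-Glo, 15 min at room temperature) following 48 h treatment. Cells had been plated at 500-1,000 per well and settled for 5 h beforehand.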

[7] = qHTS of pediatric cancer cell lines to identify multiple opportunities for drug repurposing: Primary screen for BT-37 cells (AID 1347094); also: series mostly up to about 57 µM
Outline: (§2)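 Plated cells (500-1,000 per well, growth media) were allowed to settle for 5 hours, treated with compound dilutions for 48 hours, then lysed with CellTiter-Glo for 15 min at room temperature before luminescence reading.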

[8] = qHTS of pediatric cancer cell lines to identify multiple opportunities for drug repurposing: Primary screen for NB-EBc1 cells (AID 1347095)
Outline: as §2

[9] = qHTS of pediatric cancer cell lines to identify multiple opportunities for drug repurposing: Primary screen for A673 cells (AID 1347092); also: nearly all actives have a fitted effect of over 45% in size
Outline: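 48 h compound exposure, A673, 500-1,000 cells/well, 37 degrees C/5% CO2. MIPE: 11-point, 0.78 nM-46 µM; NPC: 8-point, 0.59 nM-46 µM (final). Readout CellTiter-Glo luminescence after 15 min RT.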

Measured: Potency

Cc1ccsc1C(=CCCN1CCC[C@@H](C(=O)O)C1)c1sccc1C
not listed: [9]
inactive: all other assays above

CCN(CC)CCc1nc(-c2ccccc2)no1
not listed: [9]
inactive: all other assays above

O=c1[nH]cnc2nc[nH]c12
not listed: [5] | [8]
inactive: all other assays above

CCCCCCCCCCCCCCCCC(C(=O)O)C(O)(CC(=O)O)C(=O)O (stereo not given)
not listed: [5] | [8]
inactive: all other assays above

CC[N+](CC)(CC(=O)Nc1c(C)cccc1C)Cc1ccccc1
not listed: [9]
inactive: all other assays above

O=C(O)Cc1cn(-c2ccccc2)nc1-c1ccc(Cl)cc1
not listed: [6]
inactive: all other assays above

O=C(O)Cn1c(C(=O)Nc2nc(-c3ccccc3Cl)cs2)cc2ccccc21
not listed: [4] | [6] | [9]
inactive: all other assays above

COc1ccccc1OC(=O)Oc1ccccc1OC
not listed: [3]
inactive: all other assays above

CCCNC(C)C(=O)Nc1c(C)csc1C(=O)OC (stereo not given)
not listed: [3]
inactive: all other assays above

O=C(Cn1ccnc1[N+](=O)[O-])NCc1ccccc1
not listed: [3]
inactive: all other assays above

CC[C@H](C)[C@H](N)C(=O)O
not listed: [3]
inactive: all other assays above

NNc1nnc(NN)c2ccccc12
not listed: [4]
inactive: all other assays above

C[C@H]1COc2c(C3(N)CC3)c(F)cc3c(=O)c(C(=O)O)cn1c23
not listed: [4]
inactive: all other assays above

O=c1[nH]c2cc(C(F)(F)F)c(N3CCOCC3)cc2n(CP(=O)(O)O)c1=O
not listed: [4] | [6]
inactive: all other assays above

CN[C@@H]1[C@@H](O)[C@@H](O[C@@H]2[C@H](O)[C@H](O[C@H]3OC(CN)=CC[C@H]3N)[C@@H](N)C[C@H]2N)OCC1(C)O (stereo not given in full)
not listed: [3]
inactive: all other assays above

OC(CCN1CCCC1)(c1ccccc1)C1CCCCC1 (stereo not given)
not listed: [4]
inactive: all other assays above

C[C@@H](c1ncncc1F)C(O)(Cn1cncn1)c1ccc(F)cc1F (stereo not given in full)
not listed: [4]
inactive: all other assays above

COc1cc(O)cc(O)c1
not listed: [3]
inactive: all other assays above

COc1ccc(Cc2cnc(N)nc2N)cc1OC
active: [6] 7.5 µM
not listed: [4]
inactive: all other assays above

CN(C/C=C/C#CC(C)(C)C)Cc1cccc2ccccc12
inactive: [1] | [2] | [3] | [5] | [7]

Cc1[nH]c(C)c(Cl)c(=O)c1Cl
not listed: [3]
inactive: all other assays above

O=C(/C=C/c1ccccc1)OCc1ccccc1
not listed: [3]
inactive: all other assays above

CC(C)c1cc2c(cc1S(=O)(=O)O)[C@@]1(C)CCC[C@@](C)(C(=O)O)[C@@H]1CC2
not listed: [4]
inactive: all other assays above

O=c1[nH]c(=O)c2ccccc2o1
not listed: [3]
inactive: all other assays above

c1ccc2[nH]ccc2c1
not listed: [3]
inactive: all other assays above

CN1CCCN=C1COC(=O)C(O)(c1ccccc1)C1CCCCC1 (stereo not given)
not listed: [4] | [9]
inactive: all other assays above

O=C(O)c1ccccc1C(=O)Nc1ccc(S(=O)(=O)Nc2nccs2)cc1
not listed: [4] | [6] | [9]
inactive: all other assays above
